KCNQ2 block = inhibitors of rat KCNQ2 potassium channel | CHO-K1 KCNQ2, FluxOR thallium flux, 20 min; hits give low values | B-score at 10 µM | 1.1% of 310,000 active;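 active = fluorescence ratio B-score at most minus 3 library SDs, with starting brightness B-score within 2 library SDs, cut at about -5.5 in these data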
Target sequence (O88943 whole entry, looked up): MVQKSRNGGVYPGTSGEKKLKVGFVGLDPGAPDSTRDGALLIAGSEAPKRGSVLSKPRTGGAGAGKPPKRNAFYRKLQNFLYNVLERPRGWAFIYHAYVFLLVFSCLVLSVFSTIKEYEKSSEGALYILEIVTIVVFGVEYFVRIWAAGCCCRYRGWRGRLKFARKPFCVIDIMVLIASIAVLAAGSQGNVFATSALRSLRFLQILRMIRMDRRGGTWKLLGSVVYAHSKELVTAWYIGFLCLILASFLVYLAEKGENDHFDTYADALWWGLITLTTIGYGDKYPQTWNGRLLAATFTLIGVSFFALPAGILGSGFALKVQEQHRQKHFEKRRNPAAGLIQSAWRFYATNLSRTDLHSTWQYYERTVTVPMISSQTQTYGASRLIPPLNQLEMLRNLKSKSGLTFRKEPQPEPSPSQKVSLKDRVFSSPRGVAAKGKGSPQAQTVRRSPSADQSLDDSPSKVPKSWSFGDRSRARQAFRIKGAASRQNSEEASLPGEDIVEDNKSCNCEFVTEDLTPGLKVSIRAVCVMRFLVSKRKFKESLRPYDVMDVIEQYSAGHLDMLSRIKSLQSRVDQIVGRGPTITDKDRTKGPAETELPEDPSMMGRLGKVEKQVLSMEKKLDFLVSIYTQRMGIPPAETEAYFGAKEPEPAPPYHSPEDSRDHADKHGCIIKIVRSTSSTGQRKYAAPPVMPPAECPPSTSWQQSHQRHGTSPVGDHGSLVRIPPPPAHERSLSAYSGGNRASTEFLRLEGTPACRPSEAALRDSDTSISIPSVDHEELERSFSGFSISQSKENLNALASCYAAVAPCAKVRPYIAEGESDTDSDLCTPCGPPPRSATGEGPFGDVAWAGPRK
KCNQ2 pot = KCNQ2 (rat) channel potentiation; CHO-K1 KCNQ2, FluxOR thallium flux fluorescence; hits give high values; O88943; B-score at 10 µM; 0.54% of 310,000 active;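 active = fluorescence ratio B-score at least 3 SD of library B-scores, with initial fluorescence B-score within 3 of them, cut at about 5.3 in these data; same plate scores as AID 2156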;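 also: B-score of peak minus minimum over baseline fluorescence ratio after K+ and Tl+ stimulus; positive B-score means potentiation of KCNQ2 with more thallium influx and brighter signal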
Numbers without * were called inactive. Only some compounds are listed: those with a hit (about 1.6% of all), similar ones and a draw of the others.

For NS(=O)(=O)c1ccc(NC(=O)CSc2nc(Nc3ccccc3)nc(N3CCOCC3)n2)cc1 the results were KCNQ2 block inactive.
`O=C(c1ccc2ccccc2c1)N1CCN(c2ccccc2)CC1` gave KCNQ2 block -5.6* and KCNQ2 pot -5.6.
Screening COc1ccc2ccc3c(c2c1)N=CC1(O3)N(C)c2ccccc2C1(C)C (stereo not given) returned KCNQ2 block -8.2* and KCNQ2 pot -8.2.
Cc1ccc(N2CCN(C(=O)NC3CCCCC3)CC2C)cc1 (stereo not given) was read as KCNQ2 block inactive.
`CC(=O)NC(CC(=O)OCC(=O)NCCc1ccccc1)c1ccccc1` (stereo not given) gave KCNQ2 block inactive and KCNQ2 pot 0.47.
For O=C1CCCN1c1ccc(C(=O)N(Cc2nnc(-c3ccc(Cl)cc3)o2)C2CC2)cc1 the results were KCNQ2 block inactive and KCNQ2 pot 0.86.
For CC(CCc1ccccc1)NC(=S)NC1CCCCC1 (stereo not given) the results were KCNQ2 block inactive.
For COc1ccc(S(=O)(=O)N(C)c2ccc(C(=O)Nc3ccccc3C(=O)N3CCOCC3)cc2)cc1OC the results were KCNQ2 block inactive and KCNQ2 pot 0.44.
COc1ccc(N2CC(NC(=O)NCC(C)C)CC2=O)cc1 (stereo not given) was read as KCNQ2 block inactive.
CCOc1ccc(-c2nc(CS(=O)(=O)CC(=O)NCc3ccc(F)cc3)c(C)o2)cc1 was read as KCNQ2 block inactive.
`CCOc1ccc(Cl)cc1CNCCCSc1ncccn1` gave KCNQ2 block inactive.
CC(NC(=O)/C(C#N)=C/c1ccc(OCC(=O)O)cc1)c1ccccc1 (stereo not given) was read as KCNQ2 block inactive.
Screening CCN(CC)C(=O)Oc1ccc(Br)cc1C(=O)Nc1ccc(F)cc1F returned KCNQ2 block inactive.
COC(=O)c1ccc(COc2ccccc2/C=C(\C#N)C(=O)Nc2c(C)cc(C)cc2C)cc1 was read as KCNQ2 block -7.2* and KCNQ2 pot -7.2.
Cc1cc(C)nc(/N=C(/NC(=O)Nc2cccc(Cl)c2)Nc2ccccc2)n1 was read as KCNQ2 block -5.8* and KCNQ2 pot -5.8.
Cc1c(Br)c([N+](=O)[O-])nn1C(C)C(=O)N1CCc2ccccc2C1 (stereo not given) was read as KCNQ2 block inactive.
Screening Nc1c2c(nc3ccccc13)N(C1CCCCC1)CC2 returned KCNQ2 block inactive and KCNQ2 pot 0.77.
Screening CC(C(=O)NC(C)(C)C)N1C(=O)c2cccc3cccc(c23)C1=O (stereo not given) returned KCNQ2 block inactive.
Screening Cc1ccccc1CC(=O)N1CC(C)OC(C)C1 (stereo not given) returned KCNQ2 block inactive and KCNQ2 pot 0.52.
Screening O=C(COc1ccc(S(=O)(=O)N2CCOCC2)cc1)NC1CC1 returned KCNQ2 block inactive.
For NC(=O)c1ccccc1NC(=S)NC(=O)c1ccc(Br)o1 the results were KCNQ2 block inactive.
For CCn1c(CC(=O)Nc2cccc(Cl)c2Cl)nnc1SCCOc1ccc(OC)cc1 the results were KCNQ2 block -6.1* and KCNQ2 pot -6.1.
Screening COc1ccc(C(=O)NC2CCCc3c2cnn3-c2ccccc2F)o1 (stereo not given) returned KCNQ2 block inactive and KCNQ2 pot 0.79.
Screening CCOC(=O)C1CCN(C(=O)C(C)c2ccc([N+](=O)[O-])cc2)CC1 (stereo not given) returned KCNQ2 block inactive and KCNQ2 pot 1.5.
For COc1cccc(OCCCCSc2ncccn2)c1 the results were KCNQ2 block inactive.
For CC(C)C1=NN(C(=O)c2ccccc2)C(O)(C(C)(C)C)C1 (stereo not given) the results were KCNQ2 block inactive and KCNQ2 pot 7.1*.
For COc1ccccc1CNC(=O)c1cc(-c2ccccc2)nn1CC1CC(c2cccnc2)=NO1 (stereo not given) the results were KCNQ2 block -6.1* and KCNQ2 pot -6.1.
`Cc1c(CCOC(=O)CC23CC4CC(CC(C4)C2)C3)sc[n+]1Cc1ccccc1` gave KCNQ2 block -5.6* and KCNQ2 pot -5.6.
Screening O=C(COc1ccc([N+](=O)[O-])cc1)N(Cc1ccccc1)Cc1ccccc1 returned KCNQ2 block -5.8* and KCNQ2 pot -5.8.
`C[n+]1c2n(c3ccccc31)N=C(c1cc(C(C)(C)C)c(O)c(C(C)(C)C)c1)CS2` gave KCNQ2 block -6.6* and KCNQ2 pot -6.6.
`Cc1nc(N)sc1-c1csc(Nc2ccc(Cl)cn2)n1` gave KCNQ2 block inactive and KCNQ2 pot 0.76.
For CN(C)CC(=O)Nc1cc(C(F)(F)F)ccc1Cl the results were KCNQ2 block inactive and KCNQ2 pot 0.07.
For Cc1cc2c(cc1S(=O)(=O)N(C)c1ccccc1)n(C)c(=O)n2C the results were KCNQ2 block inactive and KCNQ2 pot 0.79.
Screening O=C(NCCn1cccn1)C1CCC(=O)N(CCc2ccc(Cl)cc2)C1 (stereo not given) returned KCNQ2 block inactive and KCNQ2 pot 0.28.
For CC(C)(C)c1ccc(NC(=O)NC2CCCc3ccccc32)cc1 (stereo not given) the results were KCNQ2 block inactive.
Cc1ccc(O)c(C2=Nc3ccccc3N=C(c3cccs3)C2)c1 was read as KCNQ2 block -5.6* and KCNQ2 pot -5.6.
`COc1ccc(-c2ccc(/C=N/NC(=O)Cc3nnc(N)s3)o2)cc1Cl` gave KCNQ2 block -7.4* and KCNQ2 pot -7.4.
For CN(C)c1nc(C=C(C#N)C#N)c(Cl)n1-c1ccc(F)cc1 the results were KCNQ2 block inactive.
Screening CC[C@H](NC(=O)c1c(C)c(-c2ccccc2)nc2ccccc12)c1ccccc1 returned KCNQ2 block -11* and KCNQ2 pot -11.
For COC(=O)c1cn(NC(=O)Cc2ccccc2OC)c(=O)c2ccccc12 the results were KCNQ2 block inactive.
Screening CCc1ccc(C2=CSC3=NCCN23)cc1 returned KCNQ2 block inactive and KCNQ2 pot 3.5.
For CC(=O)Sc1nc(-c2ccccc2)[nH]c1S(=O)(=O)c1ccc(C)cc1 the results were KCNQ2 block -11* and KCNQ2 pot -11.
Screening Cc1cccc(NC(=O)C(Cc2ccccc2)n2cccc2)c1 (stereo not given) returned KCNQ2 block -5.7* and KCNQ2 pot -5.7.
O=C(/C=C/c1ccccc1)c1cc(Br)ccc(=O)c1O was read as KCNQ2 block inactive and KCNQ2 pot 0.7.
`Cc1ccccc1C1NC(=O)Cc2ccccc21` (stereo not given) gave KCNQ2 block inactive and KCNQ2 pot 0.31.
c1ccc(-c2nnc(-c3c[nH]c4ccccc34)nc2-c2ccccc2)cc1 was read as KCNQ2 block -6.8* and KCNQ2 pot -6.8.
Screening CC(=O)Nc1ccc(S(=O)(=O)N(C)CC(=O)OCC(=O)N2CC(C)OC(C)C2)cc1 (stereo not given) returned KCNQ2 block inactive.
For Cc1ccc(C)c(SCC(=O)NCC(c2ccco2)N2CCCCC2)c1 (stereo not given) the results were KCNQ2 block inactive.
N#CCC(=O)Nc1ccc(C(=O)N2CCN(S(=O)(=O)c3ccc4ccccc4c3)CC2)cc1 was read as KCNQ2 block inactive.

Compound activity (PubChem)
